About 50,000 (12%) of roughly 420,000 compounds were called active. About 26% were inconclusive and are not listed. Many of the other results were omitted from the sample, so actives are more common in it than they were. Values without a mark were called inactive. Calls follow the shape of the dose curve; as a rule, active = well fitted inhibition curve with a large enough effect; inconclusive = small, poorly fitted or top-dose-only effect; inactive = flat fitted curve, though single readings scatter.
% is scaled to controls: 0 for no effect and ±100 for the full control effect; potency is read from the fitted curve at half-maximal effect.

A short description of the assay: qHTS for Inhibitors of human tyrosyl-DNA phosphodiesterase 1 (TDP1): qHTS in cells in presence of CPT. Also: nearly all actives have a fitted effect of over 55% in size. The conditions noted are these: chicken DT40 Tdp1-/-;hTDP1 cells + 20 nM CPT, ATP luminescence, 48 h; series mostly up to 46.2 µM; activity change, negative = growth inhibition: at the top concentration. The method in brief:
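Chicken DT40 Tdp1-/- cells stably complemented with human TDP1 were seeded at 400 cells/well in medium containing 20 nM camptothecin, exposed to pin-transferred compounds, and grown at 37 °C for at least 48 hr. Viability was read as ATP luminescence.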
Regarding `COC(=O)COc1ccc2oc(=O)cc(C)c2c1`, the “activity change, negative = growth inhibition” value was 11.2%. Regarding `CC(C)=CCCC1(C)C=Cc2c(ccc3c2[nH]c2cc(O)c(C)cc23)O1` (stereo unspecified), the Potency is 16.4 µM (active). For the molecule `O=C(O)c1ccc2c(c1)C(=O)N(c1ccc(/C=C/C(=O)c3ccccc3)cc1)C2=O`, the “activity change, negative = growth inhibition” value was 11.4%. Same read-out and setting: the same measure for `CC(O)c1nc2ccccc2n1Cc1ccc([N+](=O)[O-])cc1` (stereo unspecified): -5.01%; for `COc1ccccc1NC1=NC2(CCCC2)N=C(N)N1`: -12.7%. On the same count and under the same terms, the same measure for `Cc1c(NC(=O)CCCOc2ccccc2)cccc1[N+](=O)[O-]`: -6%; for `CC(=O)c1cnc(SCCN2C(=O)c3ccccc3C2=O)nc1C`: -0.72%. Regarding `CS(=O)(=O)Nc1ccc(C(=O)N2CCCC2)cc1`, the “activity change, negative = growth inhibition” value was 12.6%.

Regarding `CCc1cccc(C)c1N1C(=O)CN(Cc2ccccc2)C1=S`, the “activity change, negative = growth inhibition” value is -2.8%. Turning to `Cc1nc(Nc2ccccc2C)c2cnn(C)c2n1`, the “activity change, negative = growth inhibition” value is 10.9%.

As for `Cc1cccc(NC(=O)/C(=C\c2ccco2)NC(=O)c2ccccc2)c1`, the “activity change, negative = growth inhibition” value was -2.66%. As to `C=CCC1=C/C(=C\c2c(N)n3nc(CC(=O)N4CCOCC4)sc3nc2=O)C=C(OC)C1=O`, the “activity change, negative = growth inhibition” value was -14.2%. Consider `Cc1nn(C)cc1/C=C1\CCC/C(=C\c2cn(C)nc2C)C1=O`, for which the Potency was 15.8 µM (active).

With `COC(=O)c1cc(NC(=O)CCS(=O)(=O)c2cc(Br)cc3c2N(C(=O)C2CC2)CC3)cc(C(=O)OC)c1`, the “activity change, negative = growth inhibition” value is -2.75%. In the case of `CN(CC(=O)Nc1ccccc1C(F)(F)F)C(=O)Cc1ccccc1F`, the “activity change, negative = growth inhibition” value was -12.4%.

On to `Cc1nc2ccc(NC(=S)N3CCC(C)CC3)cc2nc1C`, for which the “activity change, negative = growth inhibition” value was 1.6%. On the same count and under the same terms, the same measure for `CCc1nc2ccc(C(=O)Nc3cccc(OC)c3)cn2c1N(CCC(C)C)CCN(C)C`: -98.8%; for `Cc1ccc(NC(=O)[C@H](Cc2ccccc2)NC(=O)CC[C@H]2O[C@@H](n3ccc(=O)[nH]c3=O)[C@H](O)[C@@H]2O)cc1C`: -6.82%.

Regarding `O=C(NCCCN1CCOCC1)c1cc(-c2cccc(O)c2)on1`, the “activity change, negative = growth inhibition” value is -24.8%.

Turning to `CCCc1nc(N2CCN(C)CC2)c2sc(=S)n(-c3ccccc3)c2n1`, the Potency was 18.4 µM (active). On to `COc1cc2nc(CN(C)Cc3ccc(F)cc3)[nH]c(=O)c2cc1OC`, for which the “activity change, negative = growth inhibition” value is -27.7%. On the same count and under the same terms, the same measure for `CC(C)(C)Nc1c(-c2cccs2)nc2ccccn12`: 0.159%. With `O=C1/C(=C/c2ccc3c(c2)OCO3)Oc2cc(OCC(=O)N3CC(O)C[C@H]3C(=O)O)ccc21` (stereo partly specified), the “activity change, negative = growth inhibition” value was -3.66%.

For the molecule `CC(=O)Nc1ccc(NC(=O)C(C)OC(=O)C2CC(=O)N(CCc3ccccc3)C2)cc1` (stereo unspecified), the “activity change, negative = growth inhibition” value is 2.76%.

In the case of `Cc1cccc(NC(=O)COC(=O)CCc2ccccc2)c1C`, the “activity change, negative = growth inhibition” value was -6.21%. In the case of `COc1ccc(Cc2nnc(NC(=O)c3ccc(OC)cc3OC)s2)cc1`, the “activity change, negative = growth inhibition” value is -19.9%. As to `CCN(CC)c1ccc(NC(=O)CN2C(=O)c3cccnc3Oc3ccc(Cl)cc32)c(C)c1`, the Potency is 9.2 µM (active). For `CC1=C(C(=O)N2CCOCC2)CC(CC(=O)NCCN2CCOCC2)C(=O)N1CCC1=CCCCC1` (stereo unspecified), the “activity change, negative = growth inhibition” value is -24.6%. Take `COc1ccc(Cc2nnc(SC)[nH]c2=O)cc1`: the Potency was 12.6 µM (active). Regarding `Cc1cc(C)c(S(=O)(=O)Nc2c(C)n(C)n(-c3ccccc3)c2=O)cc1[N+](=O)[O-]`, the “activity change, negative = growth inhibition” value was -4.05%. As to `O=[N+]([O-])c1cc(S(=O)(=O)N2CCCC2)ccc1NN=C1CCCC1`, the “activity change, negative = growth inhibition” value is -19.3%. As to `Cn1c(SCC(=O)c2ccccc2)ncc(C(=O)Nc2ccc(F)cc2)c1=O`, the “activity change, negative = growth inhibition” value was -22.7%. The same measure, in the same setting: the same measure for `Cc1ccc(NC(=O)CN(C)C(=O)COC(=O)c2nccnc2N)cc1`: -9.42%. As for `O=C(CN1CCN(S(=O)(=O)c2cc(Cl)ccc2Cl)CC1)c1ccc(O)c(O)c1`, the Potency is 9.2 µM (active). Turning to `Cc1nnc(SCC(=O)Nc2ncc3c(n2)CC(C)(C)CC3=O)s1`, the “activity change, negative = growth inhibition” value is -8.13%. As to `N#CCc1c(C#N)c(N)nc(N2CCCC2)c1C#N`, the “activity change, negative = growth inhibition” value is 15.6%. Take `C[C@H]1COc2cc(N3CCSCC3)ccc2S(=O)(=O)N1`: the “activity change, negative = growth inhibition” value was -19.2%. On to `COc1ccc(-c2nc(Cn3c(=O)cc(C)c4c(C)nn(-c5ccccc5)c43)c(C)o2)cc1OC`, for which the “activity change, negative = growth inhibition” value was -1.38%.

For `C=CCn1c(=NC(=O)c2ccc(S(=O)(=O)N3CCCC3)cc2)sc2cc(NC(C)=O)ccc21`, the “activity change, negative = growth inhibition” value was -24.1%. Same read-out and setting: the same measure for `C[C@H](CO)N1C[C@H](C)[C@@H](CN(C)C(=O)c2cnccn2)Oc2ncc(Br)cc2C1=O`: -4.57%. On to `COc1ccc(NC(=O)Cn2cc(C(=O)c3ccncc3)c(=O)c3cc(C)ccc32)cc1Cl`, for which the “activity change, negative = growth inhibition” value is 5.62%. Consider `COCC(C)n1c(SCc2ccc(C(=O)OC)o2)nc2ccccc2c1=O` (stereo unspecified), for which the Potency was 7.31 µM (active). Turning to `Nc1ncnc2nnsc12`, the “activity change, negative = growth inhibition” value is -10.5%. In the case of `Cc1ccc(Cn2c(C)nc3c(c2=O)c2nc4ccccc4nc2n3Cc2ccco2)cc1`, the Potency was 25.9 µM (active). Take `COc1ccc(-n2nc(C(=O)NCC(=O)N3CCC(C(N)=O)CC3)c3ccccc3c2=O)cc1OC`: the “activity change, negative = growth inhibition” value is -4.29%. Same read-out and setting: the same measure for `Cc1ccc(CCN2CC(C(=O)NCCc3ccccc3)CC2=O)cc1` (stereo unspecified): -10.1%; for `Cc1cc(C)c(S(=O)(=O)c2cc(F)ccc2C)c(=O)[nH]1`: 2.26%.

As to `COc1ccccc1CNC(=O)CN1CCC(n2cnc3cc(F)ccc32)CC1`, the “activity change, negative = growth inhibition” value is -7.82%. Consider `CCCC[C@H]1COCCS(=O)(=O)N1Cc1cccc(Cl)c1`, for which the “activity change, negative = growth inhibition” value is 0.0482%. Turning to `CCN1CCN(C(=O)CN(C)S(=O)(=O)c2ccc3ccccc3c2)CC1`, the “activity change, negative = growth inhibition” value is -28.4%. As for `COCCN1C2=C(COC(C)(C)C2)C(=S)NC1c1ccccc1` (stereo unspecified), the “activity change, negative = growth inhibition” value is -3.12%.

(Values after PubChem BioAssay AID686979 (National Center for Advancing Translational Sciences (NCATS), 2013).)
